For 11 compounds, Percent Effect results are on record in ChEMBL document CHEMBL3988442, “University of Dundee, Small-Polar-MMV Screening Library” (2021).

For some of these results: Potency and affinity values are given separately.

Common to all, as to design: scale not given: direction of the effect not stated beside the values
Experiment [1] addresses Protein translocase subunit SecA (Escherichia coli (strain K12)) (UniProt P10408). Put plainly: Assay to Identify E. coli SecA ATPase Inhibitors. The experiment is classed as functional. As to conditions: 30 µM.
For experiment [2], the target named is T1, Ubiquitin-activating enzyme e1, putative (Leishmania donovani (strain BPK282A1)) (UniProt E9BSI1).
T1 sequence (whole entry): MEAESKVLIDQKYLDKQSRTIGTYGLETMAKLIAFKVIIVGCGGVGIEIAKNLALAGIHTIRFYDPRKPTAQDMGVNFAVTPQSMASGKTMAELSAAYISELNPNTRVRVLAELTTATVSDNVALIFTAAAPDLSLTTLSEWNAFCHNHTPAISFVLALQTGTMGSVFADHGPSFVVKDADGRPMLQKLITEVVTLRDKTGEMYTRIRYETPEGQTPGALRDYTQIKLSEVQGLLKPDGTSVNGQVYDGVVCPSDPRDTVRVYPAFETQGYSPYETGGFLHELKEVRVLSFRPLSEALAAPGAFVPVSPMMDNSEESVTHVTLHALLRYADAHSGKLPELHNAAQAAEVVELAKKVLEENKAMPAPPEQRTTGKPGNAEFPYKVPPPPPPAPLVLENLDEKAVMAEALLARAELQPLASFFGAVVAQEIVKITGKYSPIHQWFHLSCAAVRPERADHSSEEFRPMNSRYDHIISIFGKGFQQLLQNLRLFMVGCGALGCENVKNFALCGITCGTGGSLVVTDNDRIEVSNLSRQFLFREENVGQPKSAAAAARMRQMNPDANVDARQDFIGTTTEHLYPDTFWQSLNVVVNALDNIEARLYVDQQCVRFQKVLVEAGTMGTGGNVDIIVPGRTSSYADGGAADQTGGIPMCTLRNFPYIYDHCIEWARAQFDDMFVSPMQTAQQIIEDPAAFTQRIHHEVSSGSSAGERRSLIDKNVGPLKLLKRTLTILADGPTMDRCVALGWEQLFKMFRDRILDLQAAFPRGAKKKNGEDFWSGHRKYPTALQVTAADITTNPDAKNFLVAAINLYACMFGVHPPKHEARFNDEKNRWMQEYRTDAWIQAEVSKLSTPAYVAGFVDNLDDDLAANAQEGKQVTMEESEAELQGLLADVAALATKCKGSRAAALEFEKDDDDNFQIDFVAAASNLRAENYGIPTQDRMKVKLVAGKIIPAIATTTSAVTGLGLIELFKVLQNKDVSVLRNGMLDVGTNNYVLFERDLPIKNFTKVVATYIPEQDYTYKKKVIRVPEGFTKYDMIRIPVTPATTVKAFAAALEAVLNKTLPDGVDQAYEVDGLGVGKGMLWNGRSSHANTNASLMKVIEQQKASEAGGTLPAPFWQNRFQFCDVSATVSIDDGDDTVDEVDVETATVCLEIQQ
Put plainly: Leishmania donovani Ubiquitin Activating Enzyme (LdE1). The format is functional. The following applies: 30 µM.

In experiment [3] the target is AMP-activated protein kinase, AMPK (Homo sapiens) (UniProt P54646+O43741+P54619+Q9UGJ0+Q9Y478+Q13131+Q9UGI9). Put plainly: AMP-dependent Kinase enzyme assay. An in vitro enzyme assay that detects ADP turnover that is directly proportional to AMPK activity. This uses naive AMPK that is activated during the assay with MK-8722. As to conditions: 30 µM. The format is functional.

Experiment [4] deals with Sialic acid-binding Ig-like lectin 9 (Homo sapiens) (UniProt Q9Y336). Put plainly: Hs-Siglec9 ALPHAscreen SOP 20170721. As to conditions: 10 µM. A general note: In Alpha technology, singlet oxygen from a donor bead excites a nearby acceptor bead.
Chain of Sialic acid-binding Ig-like lectin 9 (Homo sapiens) (Q9Y336 whole entry): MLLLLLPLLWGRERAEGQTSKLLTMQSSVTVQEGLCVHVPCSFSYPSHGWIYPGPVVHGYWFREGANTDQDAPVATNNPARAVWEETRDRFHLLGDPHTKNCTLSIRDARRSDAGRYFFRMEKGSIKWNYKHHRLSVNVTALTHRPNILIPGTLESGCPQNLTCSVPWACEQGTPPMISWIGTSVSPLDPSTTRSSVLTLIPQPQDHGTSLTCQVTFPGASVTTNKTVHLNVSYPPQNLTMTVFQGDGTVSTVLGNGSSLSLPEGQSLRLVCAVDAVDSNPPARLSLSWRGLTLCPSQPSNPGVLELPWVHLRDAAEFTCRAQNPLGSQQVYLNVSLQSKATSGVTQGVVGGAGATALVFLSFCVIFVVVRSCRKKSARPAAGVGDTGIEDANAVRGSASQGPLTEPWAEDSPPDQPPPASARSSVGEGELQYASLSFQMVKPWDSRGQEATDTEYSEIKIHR
The test system of another experiment is Trypanosoma cruzi. Put plainly: Trypanosoma cruzi phosphomannomutase and mannose-1-phosphate guanylyltransferase assay. The format is functional. As to conditions: 10 µM.
Experiment [5] deals with T2, Arginase-2, mitochondrial (Homo sapiens) (UniProt P78540).
T2 sequence (whole entry): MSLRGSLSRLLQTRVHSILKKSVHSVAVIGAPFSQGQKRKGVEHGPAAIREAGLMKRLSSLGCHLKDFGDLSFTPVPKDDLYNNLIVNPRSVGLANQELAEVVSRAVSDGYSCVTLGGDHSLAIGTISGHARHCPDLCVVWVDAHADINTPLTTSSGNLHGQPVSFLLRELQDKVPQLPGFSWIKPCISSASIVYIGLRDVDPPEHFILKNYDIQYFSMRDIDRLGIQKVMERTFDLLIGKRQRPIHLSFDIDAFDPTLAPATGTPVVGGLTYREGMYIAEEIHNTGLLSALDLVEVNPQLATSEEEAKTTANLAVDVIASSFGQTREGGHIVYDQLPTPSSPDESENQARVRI
Put plainly: in vitro enzyme assay to detect the production of urea directly proportional to the activity of Arginase II. Also: in the data most compounds retested in dose-response had high values. The format is functional. The following applies: 33.3 µM.

The target of experiment [6] is T3, Proteasome subunit beta (Trypanosoma cruzi) (UniProt O96673).
T3 sequence (whole entry): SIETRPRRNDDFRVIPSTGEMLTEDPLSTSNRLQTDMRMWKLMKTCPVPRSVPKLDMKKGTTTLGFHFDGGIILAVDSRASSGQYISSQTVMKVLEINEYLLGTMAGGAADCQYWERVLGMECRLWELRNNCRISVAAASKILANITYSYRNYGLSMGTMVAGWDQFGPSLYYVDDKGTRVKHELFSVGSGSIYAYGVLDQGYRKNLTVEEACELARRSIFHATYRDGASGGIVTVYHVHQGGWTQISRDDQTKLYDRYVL
Put plainly: Trypanosoma cruzi proteasome chymotrypsin-like activity (TcProtChymo) assay. Also: in the data most compounds retested in dose-response had high values. The format is functional. As to conditions: 9.37 µM.

For the next experiment, the species on record is Homo sapiens. Put plainly: To identify inhibition of the IFN signalling (Jak-Stat) pathway via expression of an eGFP reporter gene under the control of an IFN-stimulated response element (ISRE) containing MxA promoter. The format is functional. As to conditions: 30 µM. For orientation: A reporter such as luciferase makes a cellular process visible.

Experiment [7] concerns the target T4, Tyrosyl-tRNA synthetase, putative (Trypanosoma cruzi (strain CL Brener)) (UniProt Q4DSP6).
T4 sequence (whole entry): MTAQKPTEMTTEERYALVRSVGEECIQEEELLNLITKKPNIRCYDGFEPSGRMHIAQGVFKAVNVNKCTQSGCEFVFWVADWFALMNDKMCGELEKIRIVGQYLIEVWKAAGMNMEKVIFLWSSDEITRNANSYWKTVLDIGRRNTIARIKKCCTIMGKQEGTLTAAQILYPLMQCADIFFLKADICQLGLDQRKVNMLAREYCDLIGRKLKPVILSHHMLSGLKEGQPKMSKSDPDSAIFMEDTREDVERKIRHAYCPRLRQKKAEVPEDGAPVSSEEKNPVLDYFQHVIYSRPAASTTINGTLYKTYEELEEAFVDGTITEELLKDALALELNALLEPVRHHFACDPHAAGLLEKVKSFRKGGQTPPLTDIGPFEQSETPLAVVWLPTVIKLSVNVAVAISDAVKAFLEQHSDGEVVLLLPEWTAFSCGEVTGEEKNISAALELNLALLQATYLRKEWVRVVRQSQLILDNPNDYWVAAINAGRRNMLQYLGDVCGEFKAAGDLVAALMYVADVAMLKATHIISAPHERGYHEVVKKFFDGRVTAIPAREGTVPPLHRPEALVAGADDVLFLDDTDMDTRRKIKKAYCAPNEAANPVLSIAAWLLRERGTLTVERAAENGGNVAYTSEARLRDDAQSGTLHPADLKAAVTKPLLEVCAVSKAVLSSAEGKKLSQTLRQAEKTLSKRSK
Put plainly: Trypanosoma cruzi tyrosyl tRNA synthetase (TcYRS) _High Tyrosine SOP. Also: in the data most compounds retested in dose-response had high values. As to conditions: 30 µM. The experiment is classed as functional.

Experiment [8] concerns the target T4, Tyrosyl-tRNA synthetase, putative (Trypanosoma cruzi (strain CL Brener)). Put plainly: Trypanosoma cruzi tyrosyl tRNA synthetase (TcYRS) SOP. The experiment is classed as functional. As to conditions: 30 µM.
The target of experiment [9] is Chromo domain-containing protein 1 (Saccharomyces cerevisiae (strain ATCC 204508 / S288c) (Baker's yeast)) (UniProt P32657). Put plainly: ScCHD-1 Enzyme Inhibition Assay. Also: in the data most compounds retested in dose-response had high values. The experiment is classed as functional. As to conditions: 30 µM.
Chain of Chromo domain-containing protein 1 (Saccharomyces cerevisiae (strain ATCC 204508 / S288c) (Baker's yeast)) (P32657 whole entry, the tested form may be a part): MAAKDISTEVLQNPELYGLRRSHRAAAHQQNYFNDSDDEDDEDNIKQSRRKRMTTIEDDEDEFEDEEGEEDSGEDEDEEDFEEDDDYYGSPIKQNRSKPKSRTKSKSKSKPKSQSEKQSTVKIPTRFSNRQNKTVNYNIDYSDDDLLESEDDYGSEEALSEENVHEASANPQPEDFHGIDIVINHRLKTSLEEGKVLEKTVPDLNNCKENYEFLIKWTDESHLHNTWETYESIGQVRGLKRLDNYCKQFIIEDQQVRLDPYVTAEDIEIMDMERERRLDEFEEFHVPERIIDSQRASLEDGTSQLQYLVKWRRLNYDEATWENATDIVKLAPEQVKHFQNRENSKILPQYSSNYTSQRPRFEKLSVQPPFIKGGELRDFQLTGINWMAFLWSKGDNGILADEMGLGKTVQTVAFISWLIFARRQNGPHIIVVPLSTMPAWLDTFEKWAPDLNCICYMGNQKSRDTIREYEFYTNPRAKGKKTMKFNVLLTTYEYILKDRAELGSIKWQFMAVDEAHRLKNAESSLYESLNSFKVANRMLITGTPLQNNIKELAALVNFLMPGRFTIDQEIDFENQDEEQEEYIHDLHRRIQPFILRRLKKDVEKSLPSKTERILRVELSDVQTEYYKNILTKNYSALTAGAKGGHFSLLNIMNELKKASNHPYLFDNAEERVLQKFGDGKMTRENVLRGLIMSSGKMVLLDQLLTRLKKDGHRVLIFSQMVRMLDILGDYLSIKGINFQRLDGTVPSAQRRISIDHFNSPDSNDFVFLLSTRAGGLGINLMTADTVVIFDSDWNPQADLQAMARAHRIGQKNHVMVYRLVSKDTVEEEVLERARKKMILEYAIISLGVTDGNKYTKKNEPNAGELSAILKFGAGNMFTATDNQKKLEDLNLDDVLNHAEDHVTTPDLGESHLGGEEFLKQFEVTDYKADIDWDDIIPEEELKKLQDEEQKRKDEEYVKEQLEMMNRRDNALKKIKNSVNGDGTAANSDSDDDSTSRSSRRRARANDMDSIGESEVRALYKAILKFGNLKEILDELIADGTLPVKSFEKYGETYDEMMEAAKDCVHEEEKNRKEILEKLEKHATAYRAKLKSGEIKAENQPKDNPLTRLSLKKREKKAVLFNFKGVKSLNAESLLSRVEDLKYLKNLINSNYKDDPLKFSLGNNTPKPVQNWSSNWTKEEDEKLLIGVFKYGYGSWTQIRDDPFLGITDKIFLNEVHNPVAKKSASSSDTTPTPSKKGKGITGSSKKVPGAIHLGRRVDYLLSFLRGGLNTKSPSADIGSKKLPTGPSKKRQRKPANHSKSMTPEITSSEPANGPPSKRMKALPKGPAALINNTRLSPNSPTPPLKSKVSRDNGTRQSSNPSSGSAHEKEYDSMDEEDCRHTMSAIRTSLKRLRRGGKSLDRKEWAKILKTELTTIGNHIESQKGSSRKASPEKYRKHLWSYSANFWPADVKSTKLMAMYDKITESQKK

Chain of Protein translocase subunit SecA (Escherichia coli (strain K12)) (P10408 whole entry): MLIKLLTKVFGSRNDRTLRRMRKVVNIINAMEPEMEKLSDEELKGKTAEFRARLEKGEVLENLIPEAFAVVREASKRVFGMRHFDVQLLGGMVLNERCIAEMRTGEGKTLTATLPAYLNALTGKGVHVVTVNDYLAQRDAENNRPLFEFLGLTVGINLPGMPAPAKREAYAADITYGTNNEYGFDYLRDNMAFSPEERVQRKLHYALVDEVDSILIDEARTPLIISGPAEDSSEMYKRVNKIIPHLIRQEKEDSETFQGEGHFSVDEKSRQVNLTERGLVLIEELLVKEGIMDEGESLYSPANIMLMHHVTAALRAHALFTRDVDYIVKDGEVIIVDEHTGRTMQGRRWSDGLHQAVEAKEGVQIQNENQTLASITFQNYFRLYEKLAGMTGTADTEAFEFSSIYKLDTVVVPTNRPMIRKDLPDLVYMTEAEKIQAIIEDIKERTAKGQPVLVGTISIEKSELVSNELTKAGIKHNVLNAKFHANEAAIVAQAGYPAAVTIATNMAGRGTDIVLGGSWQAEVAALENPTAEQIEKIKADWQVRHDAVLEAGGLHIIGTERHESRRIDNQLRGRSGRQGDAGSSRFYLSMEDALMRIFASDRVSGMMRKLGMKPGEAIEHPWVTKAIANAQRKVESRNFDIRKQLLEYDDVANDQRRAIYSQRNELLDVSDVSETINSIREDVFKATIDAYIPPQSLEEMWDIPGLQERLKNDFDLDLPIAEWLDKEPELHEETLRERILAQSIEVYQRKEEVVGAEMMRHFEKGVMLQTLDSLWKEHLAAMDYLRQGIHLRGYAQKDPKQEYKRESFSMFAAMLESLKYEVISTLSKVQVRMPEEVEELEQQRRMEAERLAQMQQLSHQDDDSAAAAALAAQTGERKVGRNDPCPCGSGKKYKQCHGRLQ

As for `O=C(NCCN1CCOCC1)c1ccc(-n2ccc3ccccc32)s1`, the Percent Effect in experiment [1] is -2.64%; in [2], 10.4%; in experiment [3] it was 4.76%; in experiment [4], -1.07%; with Trypanosoma cruzi, 1.08%; in [5], -3.23%. Also, the Percent Effect in [6] is 8.01%; in the experiment filed under Homo sapiens, 28.5%; in experiment [7], 3.17%; in experiment [8] it was 11.5%; in experiment [9], -7.3%.

`CCCn1nc2c(cc1=O)CN(Cc1nc(CCOC)no1)CC2`: the Percent Effect was -1.92% in experiment [1]; 0% in experiment [2]; -119% in [3]; -3.46% in experiment [4]; -0.781% with Trypanosoma cruzi; 0.417% in [5]. Moreover, the Percent Effect in [6] is 10.6%; in the experiment filed under Homo sapiens it was -1.9%; in experiment [7], -7.92%; in experiment [8] it was -6.1%; in [9] it was -7.2%.

On to `CSCc1cccc(S(=O)(=O)N2CCSCC2)c1`, for which the Percent Effect in experiment [1] is -2.31%; in [2] it was -1.33%; in [3] it was 0.956%; in [4], 1.81%; with Trypanosoma cruzi, -4.91%; in [5], -4.05%. Further, the Percent Effect in [6] was 8.87%; in the experiment filed under Homo sapiens, 4.39%; in experiment [7] it was -16.9%; in [8], -2.56%; in experiment [9] it was -9.22%.

`O=C(Cn1cc(C(=O)O)ccc1=O)Nc1ccc(F)cc1Cl`: the Percent Effect in [1] is -1.48%; in experiment [2], 14.7%; in experiment [3], 2.96%; in experiment [4] it was 5.48%; in the experiment with Trypanosoma cruzi it was 1.18%; in experiment [5], -12.2%. Moreover, the Percent Effect in [6] was 11.5%; in the experiment listed under Homo sapiens, -15%; in experiment [7], 6.35%; in experiment [8], 5.13%; in [9], -9.34%.

With `CC(NC(=O)N1CCC(n2cncn2)CC1)c1ccc(F)cc1F` (stereo unspecified), the Percent Effect was -3.51% in experiment [1]; 12.7% in experiment [2]; -2.69% in [3]; 7.75% in experiment [4]; -0.0944% in the experiment on Trypanosoma cruzi; -1.14% in experiment [5]. Moreover, the Percent Effect was 8.6% in experiment [6]; 8.31% in the experiment listed under Homo sapiens; 5.42% in [7]; 13.9% in experiment [8]; -5.72% in experiment [9].

Regarding `CCc1noc(CN(C)Cc2ccc(N3CCCCC3)cc2)n1`, the Percent Effect in experiment [1] is -2.48%; in experiment [2] it was 2.6%; in experiment [3], 0.261%; in [4], 13%; in the experiment on Trypanosoma cruzi it was 3.83%; in experiment [5], 15.2%. In addition, the Percent Effect was 13.5% in [6]; 5.54% in the experiment filed under Homo sapiens; -6.45% in experiment [7]; -8.64% in experiment [8]; -6.82% in experiment [9].

On to `COc1ncccc1NC(=O)C1CCS(=O)(=O)C1` (stereo unspecified), for which the Percent Effect in experiment [1] was -5.85%; in [2], 20.8%; in experiment [3], -1.47%; in experiment [4], -3.58%; in the experiment with Trypanosoma cruzi, -5.99%; in experiment [5], -1.07%. Besides, the Percent Effect in experiment [6] was 3.21%; in the experiment filed under Homo sapiens it was 19.2%; in experiment [7], 3.88%; in [8] it was 12.2%; in experiment [9] it was -9.93%.

As to `CN(CCN1CCOCC1)C(=O)CCCc1ccccc1`, the Percent Effect in experiment [1] is -3.72%; in [2] it was 0%; in experiment [3], 3.21%; in experiment [4] it was 3.74%; in the experiment with Trypanosoma cruzi it was 4.38%; in [5], -3.55%. Besides, the Percent Effect was 13.9% in [6]; -19% in the experiment listed under Homo sapiens; 5.32% in [7]; 5.2% in [8]; 0.287% in experiment [9].

As to `CCN1CC2(CCNCC2)COc2ccccc2S1(=O)=O`, the Percent Effect in [1] was -1.39%; in [2], 6.67%; in [3], 7.12%; in [4], 3.15%; in the experiment with Trypanosoma cruzi, -4.91%; in experiment [5] it was -18.1%. Moreover, the Percent Effect was 13.1% in experiment [6]; 2.26% in the experiment filed under Homo sapiens; -7.41% in experiment [7]; 5.13% in experiment [8]; -8.01% in [9].

For `CN(C)C(=O)c1ccc(CNC(=O)NCCN(C)C2CCCC2)cc1`, the Percent Effect is -0.464% in experiment [1]; 16.2% in [2]; -9.52% in experiment [3]; -5.04% in experiment [4]; -3.87% in the experiment on Trypanosoma cruzi; -2.81% in experiment [5]. For the same compound, the Percent Effect was 5.41% in experiment [6]; 22.8% in the experiment listed under Homo sapiens; 7.39% in experiment [7]; 18.5% in experiment [8]; -6.9% in [9].

As for `CCc1n[nH]c(C2CN(CCc3ccncc3)CCO2)n1` (stereo unspecified), the Percent Effect in experiment [1] is -6.01%; in [2], 3.8%; in experiment [3], 7.99%; in experiment [4], 7.24%; with Trypanosoma cruzi it was 0.103%; in experiment [5], 0.215%. The Percent Effect in [6] is 1.72%; in the experiment listed under Homo sapiens, 14%; in experiment [7], 1.04%; in experiment [8] it was 7.59%; in experiment [9], -9.31%.
